Source: PubChem (several laboratories)
14-3-3 Bad PPI = disrupts binding of bovine 14-3-3 zeta to phospho-Bad peptide; TR-FRET 14-3-3zeta/Dy647-pBad peptide displacement, 1 h; inhibition, % at 21.7 µM; 220,000 compounds, 0.71% hits; AID 781;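 active means inhibition above about 70%, limit read from the data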
Mcl1-Bid inh = disrupts binding of human Mcl-1 to Bid peptide; Q07820; TR-FRET Mcl-1/Bid-Dy647 peptide binding, 1536-well; AID 1021; inhibition, % at 21.7 µM; 220,000 compounds, 0.97% hits;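 active means compounds that cut the binding signal by more than half at the single screening dose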;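 further: His-tagged Mcl-1 with europium anti-His antibody binding Bid BH3 peptide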
Mcl1 Noxa PPI = disrupts binding of human Mcl-1 to Noxa peptide; Q07820; TR-FRET Mcl-1/Noxa peptide binding, 2 h; inhibition, % at 21.7 µM; 220,000 compounds, 1.5% hits;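 active means compounds that cut the protein-peptide binding signal by more than 50% relative to plate controls in a single-dose test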;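 further: His-tagged Mcl-1 with rhodamine Noxa BH3 peptide and terbium anti-His antibody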
Hck Nef HTS = blocks Nef-activated human Hck kinase | P08631 | Recombinant Hck-YEEI plus Nef, Z-Lyte FRET kinase assay | inhibition, % at 20 µM | 220,000 compounds, 0.68% hits | AID 463187;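 active means Hck-Nef kinase inhibition above about 50%, limit read from the data; inactive means inhibition below that limit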
Target sequence (P08631 whole entry, looked up): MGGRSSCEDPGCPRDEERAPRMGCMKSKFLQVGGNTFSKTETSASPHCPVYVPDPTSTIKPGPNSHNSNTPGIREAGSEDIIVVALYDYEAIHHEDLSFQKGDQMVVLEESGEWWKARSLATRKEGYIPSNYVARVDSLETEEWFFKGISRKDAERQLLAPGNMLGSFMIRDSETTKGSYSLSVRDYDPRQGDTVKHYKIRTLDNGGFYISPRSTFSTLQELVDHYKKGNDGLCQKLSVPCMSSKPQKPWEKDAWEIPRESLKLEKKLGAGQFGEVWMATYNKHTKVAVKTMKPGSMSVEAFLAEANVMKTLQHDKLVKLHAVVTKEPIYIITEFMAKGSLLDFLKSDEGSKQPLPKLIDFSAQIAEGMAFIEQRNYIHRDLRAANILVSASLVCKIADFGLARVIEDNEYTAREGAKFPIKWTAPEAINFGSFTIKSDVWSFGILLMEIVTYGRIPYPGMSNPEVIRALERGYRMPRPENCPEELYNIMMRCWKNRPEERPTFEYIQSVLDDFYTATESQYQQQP
Pf gamet viab = inhibitors of late stage P. falciparum gametocyte viability | AID 743093 | inhibition, % at 10.9 µM | 150,000 compounds, 0.065% hits | P. falciparum stage V gametocytes, ATP luminescence, 24 h;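 active means inhibition above the mean plus 3 SD of compounds within the control limits, set per campaign, cut at about 38% in these data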
Mcl-1 Bim block = human Bim-Mcl-1 interaction inhibition | Q07820 | Bead-based flow cytometry, Bim peptide-Mcl-1 binding | inhibition, % at 10 µM | 190,000 compounds, 0.1% hits; in the data active means inhibition above about 40%
Each line names hits and unclear results; the compound was inactive in the other large screens; [ ] = remark or other dose. The list is not random: actives were taken first. Their share in the collection is about 2.9%.

CC1CCN(C(=O)c2[nH]cnc2C(=O)NCC(=O)OC(C)(C)C)CC1	none (no result: 14-3-3 Bad PPI, Mcl1-Bid inh, Mcl1 Noxa PPI, Hck Nef HTS, Mcl-1 Bim block)
COc1ccc(NC(=O)CSc2nc(NS(=O)(=O)c3ccccc3)cc(=O)[nH]2)cc1	14-3-3 Bad PPI 75.3
COc1cc(/C=N/NC(=O)c2ccc([N+](=O)[O-])cc2Cl)cc(Br)c1O	Mcl1 Noxa PPI 82.4
O=C(CN1CCN(C2CCCCC2)CC1)Nc1ccccc1-c1ccccc1	14-3-3 Bad PPI 83.1 (no result: Pf gamet viab)
C/C(=N/NC(=O)c1ccc2c(c1)OCO2)c1ccc(NC(=O)C(F)(F)F)cc1	14-3-3 Bad PPI 86.3
CCOc1ccc(CN2CCC(C(=O)N3CCN(c4ccccc4F)CC3)CC2)cc1OC	14-3-3 Bad PPI 73.7
CCCCNC(=O)c1cccc(C(=O)NCCCC)c1	none (no result: Pf gamet viab)
CCOC(=O)CSc1nnc(-c2cccc(Cl)c2)n1CC	Mcl-1 Bim block 45 (no result: Pf gamet viab)
CCOC(=O)c1cc(-c2csc(COc3ccccc3Cl)n2)on1	none (no result: Mcl-1 Bim block)
CCOc1ccc(NC(=O)Nc2nc(SCC)ns2)cc1	none (no result: 14-3-3 Bad PPI, Mcl1-Bid inh, Mcl1 Noxa PPI, Hck Nef HTS, Mcl-1 Bim block)
O=C1C2C3C=CC(CO)(O3)C2C(=O)N1c1ccccc1-c1ccccc1 (centres undefined)	Mcl1 Noxa PPI 52.6 (no result: Pf gamet viab)
O=S(=O)(c1ccc2nc(Cc3ccccc3)[nH]c2c1)N1CCOCC1	14-3-3 Bad PPI 88 (no result: Pf gamet viab)
CCCCNC(=O)c1ccc(S(=O)(=O)c2ccc(Cl)cc2)c(NC(C)=O)c1	14-3-3 Bad PPI 72.2
COc1ccc(Br)cc1S(=O)(=O)Nc1cccc(C)n1	none (no result: Pf gamet viab)
COc1ccc(NC(=O)CN(C)CC(=O)Nc2ccccc2SC)cc1	Mcl1-Bid inh 51.3
O=C(CN(C(=O)c1ccc(Cl)cc1Cl)N1C(=O)C2C3C=CC(C3)C2C1=O)c1ccc(F)cc1 (centres undefined)	none (no result: 14-3-3 Bad PPI, Mcl1-Bid inh, Mcl1 Noxa PPI, Mcl-1 Bim block)
COc1ccc(OC)c(NC(=O)COC(=O)c2c3c(nc4ccccc24)CCCC3)c1	none (no result: Pf gamet viab)
CCCCSc1nc2c(cnn2-c2ccccc2)c(=O)n1N	none
CCOC(=O)c1c(NC(=O)CSc2ncnc3ccccc23)sc(C)c1C	Mcl1-Bid inh 59
COc1cccc(OC)c1C(=O)Nc1ccccc1C(=O)N1CCOCC1	Mcl1-Bid inh 84 (no result: Pf gamet viab)
Oc1ccccc1NCC(O)Cn1ccc2ccccc21 (centres undefined)	Mcl1 Noxa PPI 74
CC1CCCC(N2CCN(C(=O)c3ccc([N+](=O)[O-])cc3)CC2)C1 (centres undefined)	none (no result: 14-3-3 Bad PPI, Mcl1-Bid inh, Mcl1 Noxa PPI, Hck Nef HTS, Mcl-1 Bim block)
COc1ccc2nc(NC(=O)c3sc4nc(C)cc(C)c4c3N)sc2c1	Mcl1 Noxa PPI 52.8 (no result: Mcl-1 Bim block)
CC(C)Cc1nnc(NC(=O)Cc2cccs2)s1	Mcl1 Noxa PPI 56
OCC1(Cc2ccccc2)CCN(Cc2cnc(-c3ccc(Cl)cc3)nc2)CC1	Pf gamet viab 42
CCOC(=O)c1ccc(NC(=O)CC2SCCNC2=O)cc1 (centres undefined)	none
COC(=O)C1=C(C)NC(=O)CC1c1ccc(C(=O)OC)cc1 (centres undefined)	none (no result: Pf gamet viab)
O=C(NCc1ccc(OC(F)(F)F)cc1)c1cccc2c1C(=O)c1ccc(N3CCCCC3)cc1S2(=O)=O	none (no result: 14-3-3 Bad PPI, Mcl1-Bid inh, Mcl1 Noxa PPI, Hck Nef HTS, Mcl-1 Bim block)
CCN1C(=O)c2cccc3c(S(=O)(=O)Nc4ccccc4OC)ccc1c23	Mcl1-Bid inh 75.2
CNc1sc(C(=O)c2ccccc2F)c(N)c1-c1nc2ccccc2s1	Mcl1 Noxa PPI 86
COc1ccc(C2C(C#N)=C(N)OC3=C2C(=O)CC(C)C3)c(OC)c1OC (centres undefined)	Mcl1-Bid inh 53
COc1cc2[nH]c(=O)c(C(=O)NCCCN3CCOCC3)c(O)c2cc1OC	Mcl1 Noxa PPI 67.5
CN1CCN(c2ccc(Cl)cc2NC(=O)c2ccc(S(=O)(=O)N3CCCCCC3)cc2)CC1	Mcl1 Noxa PPI 74 (no result: Pf gamet viab)
CCOC(=O)c1cc2c(=O)n3ccccc3nc2n(CCCOC)c1=NC(C)=O	Hck Nef HTS 172.9 (not shown: Pf gamet viab)
CS/C(=N\S(=O)(=O)c1cccs1)NC(=O)CSc1nc2ccccc2s1	14-3-3 Bad PPI 73, Mcl1 Noxa PPI 53 (no result: Pf gamet viab)
COc1ccc(C(=O)N2CCc3cc(OC)c(OC)cc3C2c2cccc([N+](=O)[O-])c2)cc1OC (centres undefined)	none
CC(C)c1nnc(NC(=O)Cc2cccs2)s1	none (no result: Pf gamet viab)
CCOC(=O)/C(C#N)=C/c1cc2ccc(C)cc2nc1Cl	none
CCCCCc1nnc(NC(=O)Cc2cccs2)s1	Mcl1 Noxa PPI 67 (no result: Pf gamet viab)
CCCOc1ccc(-c2c(C(=O)N/N=C/c3ccc(OC)cc3)nnn2-c2nonc2N)cc1	Mcl-1 Bim block 55
CC(=O)C1=C(O)CCCC1=NCc1nc2ccccc2[nH]1	none
Cc1ccccc1-n1c(C)nnc1SCC(=O)NC1CCCc2ccccc21 (centres undefined)	14-3-3 Bad PPI 92[fluorescence artefact?]
CCOC(=O)CNC(=O)c1cn(C)c(=O)c2cc(OC)c(OC)cc12	none (no result: Pf gamet viab)
CSc1nc2c(c(=O)[nH]1)CCCC2	none
O=S(=O)(c1ccccc1)N1CCN(c2ccnc3cc(Cl)ccc23)CC1	14-3-3 Bad PPI 71
O=C(CNC(=O)c1ccc([N+](=O)[O-])cc1)N/N=C\c1ccc(OC(=O)c2ccccc2)cc1	Mcl1-Bid inh 74.7 (no result: Pf gamet viab)
Cc1cc(NC(=O)/C=C/c2ccco2)ccc1NC(=O)c1ccccc1	none
c1coc(Cn2nnnc2CN2CCN(C3CCCC3)CC2)c1	14-3-3 Bad PPI 79.1 (no result: Pf gamet viab)
COc1ccccc1C1NC(=O)NC(C)=C1C(=O)OC1CCCC(C)C1 (centres undefined)	none (no result: 14-3-3 Bad PPI, Mcl1-Bid inh, Mcl1 Noxa PPI, Hck Nef HTS, Mcl-1 Bim block)
Cc1c(Cc2ccccc2)c(=O)oc2cc(O)ccc12	Hck Nef HTS 138.9 (not shown: Mcl-1 Bim block)
COc1ccc(/C=N/N(C(C)=O)c2nc(-c3ccc(C)cc3)cs2)cc1	none
CC(C)CNC(=S)N1CCN(C)CC1	14-3-3 Bad PPI 81
COc1ccc(C(=O)NC(=S)Nc2ccc3oc(=O)ccc3c2)cc1	none
CCOc1ccc(/C(CCC(=O)O)=N/NC(=S)NCCc2ccccc2)cc1	none
COc1ccc(C2Oc3ccccc3C3=C2C(c2cccs2)n2ncnc2N3)cc1 (centres undefined)	none (no result: Mcl1 Noxa PPI, Pf gamet viab)
COc1ccc(/C=N/NC(=O)c2ccc(COc3cccc4cccnc34)cc2)cc1O	Mcl1 Noxa PPI 50.7 (no result: Mcl-1 Bim block)
O=C(Cn1c2ccccc2c(=O)c2ccccc21)N/N=C/c1cc([N+](=O)[O-])ccc1N1CCCCC1	Mcl1-Bid inh 67
Cc1ccc(S(=O)(=O)n2cnc3cc([N+](=O)[O-])ccc32)cc1C	14-3-3 Bad PPI 71
CN(CCO)S(=O)(=O)c1ccc2c(c1)C(=NO)c1cc(S(=O)(=O)N(C)CCO)ccc1-2	Mcl1-Bid inh 83.1
O=C(c1ccccc1)c1ccc(OCCCCN2CCCCC2)cc1	14-3-3 Bad PPI 74
COc1ccc(N2Cc3cccc(C(=O)N4CCN(C(=O)c5ccco5)CC4)c3C2=O)cc1	Mcl1 Noxa PPI 74 (no result: Pf gamet viab)
O=C(CNC(=O)c1ccccc1Br)N/N=C/c1cc(Br)ccc1O	14-3-3 Bad PPI 93 (no result: Pf gamet viab)
CSc1ccc(/C=N/NC(=O)CN2CCN(Cc3ccccc3Cl)CC2)cc1	none
C/C(=N/NC(=O)CNC(=O)c1ccccn1)c1ccc([N+](=O)[O-])cc1	none
CCCCCSc1nnc2c(n1)OC(c1cccn1C)N(C(C)=O)c1ccccc1-2 (centres undefined)	Mcl1-Bid inh 97.6 (no result: Pf gamet viab)
CCOC(=O)c1cc2c(=O)n3cccc(C)c3nc2n(CCOC)c1=NC(C)=O	Hck Nef HTS 87.0 (not shown: Mcl-1 Bim block)
CC(=O)c1ccc(N2CCc3ccccc3C2)c([N+](=O)[O-])c1	none (no result: Mcl-1 Bim block)
Cc1ccc(S(=O)(=O)N2C(=O)/C(=C3\SC(=S)NC3=O)c3ccccc32)cc1	Mcl1 Noxa PPI 70.4 (no result: Pf gamet viab, Mcl-1 Bim block)
